Bioassay records (PubChem)
BoNT-A LC inh2: BoNT A light chain protease inhibition; AID 588499; inhibition, % at 10 µM; 360,000 tested, 0.17% active; multiplex microsphere protease substrate cleavage, flow cytometry; further: plate controls were buffer without enzyme for full effect and enzyme alone for no effect
Anthrax LF inh2: inhibitors of Bacillus anthracis lethal factor protease; multiplex microsphere protease cleavage assay, LF; inhibition, % at 10 µM; AID 588501; 360,000 tested, 0.12% active; P15917; further: plate controls were buffer without enzyme for full effect and enzyme alone for no effect
Bead autofluor: compound fluorescence in toxin protease inhibitor counterscreen; compound autofluorescence counterscreen, microsphere flow cytometry; stronger effect = higher value; fluorescence intensity (concentration not given with the values); 360,000 tested, 3.1% active; AID 624483; in the data active means fluorescence intensity above about 16000; inconclusive means no clear call, values can overlap the other calls
TcdB inh: inhibitors of Clostridioides difficile toxin B glycohydrolase. P18177. TcdB glycohydrolase enzymatic assay, plate reader. inhibition, % at 9.99 µM. 350,000 tested, 0.24% active. AID 652162; in the data active means inhibition above about 10%
BoNT F protease: inhibitors of Botulinum neurotoxin F light chain protease. Multiplex microsphere protease cleavage assay, flow cytometry. inhibition, % at 10 µM. 360,000 tested, 0.22% active. AID 588497; in the data active means inhibition above about 35%, passing the limit was not always enough; inconclusive means no clear call, values can overlap the other calls; further: plate controls were buffer without enzyme for full effect and enzyme alone for no effect
The depositor's hits bear a star; ? = inconclusive; nt = no result shown. This excerpt belongs to a sample that is enriched for hits. Unless noted, no stated cut-off is given here; in the data, active means inhibition above about 30%; inconclusive means no clear call, values can overlap the other calls; inactive means below that.

SMILES | BoNT-A LC inh2 | Anthrax LF inh2 | Bead autofluor | TcdB inh | BoNT F protease
COc1ccc(-c2cnn3c(N)c(S(=O)(=O)C(C)(C)C)cnc23)cc1 | ? | -10 | 21645* | nt | 0
O=C(Nc1ccc(Br)cc1)c1cccnc1N1CCOCC1 | -1 | -5 | 5509 | nt | -5
C[C@H](CO)N1C[C@H](C)[C@@H](CN(C)S(=O)(=O)c2cccs2)Oc2ccc(NS(=O)(=O)c3cccs3)cc2C1=O | nt | nt | nt | 1 | nt
O=C(Nc1cccnc1)c1cc2c(ccc3ccccc32)o1 | 0 | -6 | 23266* | nt | -2
C[C@H](CO)N1C[C@H](C)[C@H](CN(C)S(=O)(=O)c2ccccc2)OCCCC[C@H](C)Oc2ccc(NS(=O)(=O)c3ccc(Cl)cc3)cc2C1=O | nt | nt | nt | 0 | nt
CC1CCN(CC(=O)N2CC(=O)Nc3ccccc32)CC1 | ? | 1 | 22135* | nt | -1
CSc1ccccc1NC(=O)Nc1cccc(Cl)c1C | 0 | 2 | 3467 | 0 | -3
COc1ccc(Cn2c(CCC(=O)Nc3ccc(CC#N)cc3)nc3cccnc32)cc1 | 2 | -2 | 22433* | nt | 1
COc1ccc(NC(=O)C(=O)Nc2cccc3cccnc23)cc1OC | -4 | -4 | 3094 | -4 | 0
O=C1CCCc2ccccc2N1Cc1ccccc1 | 0 | -9 | 5752 | 1 | -1
CC(=O)N1[C@@H]2Cn3c(cccc3=O)[C@H]1[C@@H](C(=O)NCc1ccc(F)cc1)[C@@H]2CO | nt | nt | nt | 0 | nt
Cc1cc(S(=O)(=O)NCc2ccc(S(N)(=O)=O)cc2)c(C)s1 | 3 | -2 | 21825* | nt | -2
COc1ccc(Cc2ccc(OC)c(N)c2)cc1N | 2 | -2 | 6260 | 2 | 11
CCOc1c(Cl)cc(CNC(C)(C)CC(C)(C)C)cc1OC | 4 | -4 | 21728* | nt | 4
Cn1ccnc1SCc1ccc([N+](=O)[O-])cc1 | ? | 2 | 19757* | nt | 7
Cc1cc(C)c(C)c(S(=O)(=O)N2CCN(Cc3nc4ccccc4[nH]3)CC2)c1C | ? | -1 | 22533* | nt | 2
O=C(NCc1cccnc1)Nc1cccc(Cl)c1 | 0 | 0 | 3734 | 1 | -6
O=C(Nc1ccc(F)cc1)N[C@H]1CC[C@@H](CCn2cc(C3(O)CCCC3)nn2)O[C@H]1CO | nt | nt | nt | -1 | nt
CC1Cc2ccccc2N1C(=O)Cn1c(=O)cc(O)c2ccccc21 (stereo unspecified) | ? | -4 | 24078* | nt | -9
COc1ccc2c(c1)c(=O)oc1cc(OCC(=O)N3CCCC(C)C3)ccc12 (stereo unspecified) | 0 | -2 | 2969 | nt | 4
C[C@H](CO)N1C[C@H](C)[C@H](CN(C)S(=O)(=O)c2ccc(F)cc2)Oc2ccc(NC(=O)Cc3ccccc3)cc2CC1=O | nt | nt | nt | 3 | nt
CC(=O)c1cccc(NC(=O)CN(c2ccccc2F)S(C)(=O)=O)c1 | 1 | 0 | 22974* | 2 | 2
O=S(=O)(Cc1ccccc1)N1CCN(C/C=C/c2ccccc2)CC1 | -5 | -1 | 25473* | nt | -8
Cc1ccc(S(=O)(=O)N(C)C[C@H]2Oc3ccc(NC(=O)Nc4c(C)noc4C)cc3CC(=O)N([C@H](C)CO)C[C@H]2C)cc1 | nt | nt | nt | 1 | nt
Nc1nc(SCCO)[nH]c(=O)c1NC(=O)c1ccco1 | -66 | -17 | 19769* | 2 | -104
SMILES | BoNT-A LC inh2 | Anthrax LF inh2 | Bead autofluor | TcdB inh | BoNT F protease
CN1C(=O)c2cc(NC(=O)Cc3ccccc3)ccc2OC[C@H]2O[C@H](CC(=O)NC3CCC3)CC[C@@H]21 | nt | nt | nt | 0 | nt
Cc1nn(Cc2ccc(C(=O)n3cccn3)o2)c(C)c1Br | 0 | 1 | 3805 | nt | 4
Cc1c(C)c2cc(Cl)c(O)c(CN3CCCC(C)C3)c2oc1=O (stereo unspecified) | 0 | -4 | 22975* | nt | 2
CC(=O)N(C)C[C@H]1Oc2ncc(-c3cccnc3)cc2C(=O)N([C@@H](C)CO)C[C@H]1C | nt | nt | nt | 0 | nt
C[C@H]1CCCCO[C@H](CN(C)C(=O)CCC(F)(F)F)[C@@H](C)CN([C@@H](C)CO)C(=O)c2cc(NS(=O)(=O)c3cn(C)cn3)ccc2O1 | nt | nt | nt | -1 | nt
CC(C)Cn1c(SCc2nc3ccccc3c(=O)[nH]2)nc2ccccc2c1=O | 2 | 0 | 19467* | nt | 1
